What all share (assay): NCI-60 one-dose screen, 48 h (100 = growth as untreated, 0 = no growth, -100 = all killed)
Settings in all cases: 10 µM unless noted

Test [1] concerns SR leukemia.
Test [2] relates to RPMI-8226 leukemia.
Test [3] has as its system OVCAR-8 ovarian.
The subject of test [4] is OVCAR-5 ovarian.
The test system of test [5] is OVCAR-4 ovarian.
Test [6] has as its system IGROV1 ovarian.
Test [7] deals with OVCAR-3 ovarian.
Test [8] relates to HS 578T breast.
Test [9] deals with NCI/ADR-RES ovarian.
Test [10] deals with T-47D breast.
For test [11], the system named is BT-549 breast.
For test [12], the system named is MDA-MB-435 melanoma.
The test system of test [13] is SW-620 colon.
Test [14] concerns MCF7 breast.
For test [15], the system named is HCT-116 colon.
For test [16], the system named is HCC-2998 colon.
For test [17], the system named is KM12 colon.
Test [18] deals with SK-OV-3 ovarian.

About 83,000 compounds went through this panel and 20% of them were active in at least one assay; those are over-represented in the sample as a whole.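 Single-concentration screen, 48 h exposure, 96-well plates. Endpoint: percent growth. Below 10 = active.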 Unmarked numbers belong to inactive results. Calls of active or inactive are those of the source.

As to `O=C(NNc1nc2cc(F)ccc2n2cccc12)c1ccncn1`, the growth in test [1] was 8.74% (active); in [2], 16.8%; in [3], 18.7%; in [4], 45%; in test [5], -6.78% (active); in test [6], 15.5%. The growth was 5.01% (active) in [7]; 42.8% in test [8]; 5.87% (active) in test [9]; 4.38% (active) in test [10]; 21.9% in test [11]; 31.5% in [12]. Moreover, the growth in test [13] is 22.7%; in [14], 7.62% (active); in test [15], 18.3%; in test [16], 53.2%; in test [17] it was 23.1%.
Take `CC1=NC2=NC(=O)/C(=C3/N=C(C)C=C(c4ccccc4)N3N)NN2C(c2ccccc2)=C1`: the growth in [1] is 116%; in [2] it was 111%; in [4], 101%; in [5], 96.7%; in test [18], 98.8%; in [6], 70.1%. Moreover, the growth in [7] is 108%; in test [8], 116%; in test [9] it was 108%; in [10], 102%; in test [11] it was 111%; in test [12] it was 108%. Moreover, the growth was 108% in test [13]; 93.6% in test [14]; 102% in test [15]; 110% in test [16]; 98.4% in test [17].
Regarding `COc1cc(C2N=C(NNc3ccccc3)NC(C)=C2C(C)=O)ccc1O` (stereo not drawn), the growth in [1] is 57.7%; in [2], 110%; in test [4], 92.7%; in [5], 93%; in test [18], 90.1%; in test [6], 69.9%. Moreover, the growth in test [7] was 122%; in test [8], 108%; in test [9] it was 87.8%; in test [10], 83.9%; in test [11], 123%; in test [12], 92.5%. Further, the growth in test [13] is 82.1%; in [14], 88.7%; in test [15], 95.1%; in test [16] it was 98.9%; in test [17] it was 95.6%.
For the compound `COc1cc2nc(Cl)nc(Nc3cccc(C4=Nc5c(N)nc(N)nc5NC(c5ccc6c(c5)OCO6)C4)c3)c2cc1OC` (stereo not drawn), the growth in test [1] was 10.3%; in test [2], 41.7%; in test [4], 112%; in test [5], 97%; in [18], 112%; in [6] it was 77.6%. Also, the growth in test [7] was 63.5%; in test [8] it was 82.7%; in [9] it was 93.1%; in test [10] it was 68.9%; in test [11], 76.8%; in test [12] it was 88.5%. The growth in test [13] was 76.9%; in [14], 54%; in test [15], 55.3%; in [16], 74.6%; in test [17], 46.8%.
In the case of `O=S(=O)(NCCCNc1nccc(-c2[nH]c(-c3ccccc3)nc2-c2ccc(Cl)c(O)c2)n1)c1cccc2ccccc12`, the growth in [1] is 17.8%; in test [2], 9.64% (active); in [4], 67.1%; in test [5] it was 56.9%; in test [18] it was 68.5%; in test [6], 28.7%. Further, the growth is 18.7% in [7]; 44% in test [8]; 34.6% in test [9]; 21.9% in test [10]; 46% in test [11]; 16.6% in [12]. The growth is 34.1% in test [13]; 16.4% in test [14]; 16.3% in test [15]; 70% in [16]; 21.5% in test [17].
`CC1(C)CC[C@]2(C(=O)O)CC[C@]3(C)C(=CC[C@@H]4[C@@]5(C)CC/C(=N\OCCC#N)C(C)(C)[C@@H]5CC[C@]43C)[C@@H]2C1`: the growth is 103% in [1]; 97.5% in test [2]; 103% in test [4]; 82.6% in test [5]; 110% in test [18]; 85.7% in test [6]. Further, the growth is 110% in [7]; 107% in test [8]; 116% in test [9]; 104% in test [10]; 106% in [11]; 101% in [12]. Besides, the growth in [13] was 94.2%; in [14] it was 95.5%; in [15], 96.4%; in [16], 116%; in test [17], 105%.
On to `O=C1CC(=O)N2CSCN(C(c3ccccc3)c3nc4ncncc4[nH]3)C2=N1` (stereo not drawn), for which the growth was 118% in test [1]; 107% in [2]; 111% in [4]; 107% in [5]; 113% in test [18]; 99.3% in test [6]. Further, the growth was 107% in test [7]; 107% in test [8]; 99.3% in test [9]; 98.8% in [10]; 105% in test [11]; 107% in [12]. Moreover, the growth in test [13] was 102%; in [14], 93.9%; in test [15] it was 105%; in test [16] it was 99.4%; in test [17], 103%.
In the case of `CCCCCc1ccc(S(=O)(=O)Nc2cccc(-c3csc(NCCN4CCN(C)CC4)n3)c2)cc1`, the growth in test [1] is -6.54% (active); in test [2], -21.4% (active); in test [4], 94.1%; in test [5] it was 84.5%; in [18] it was 92.4%; in [6], 79.9%. In addition, the growth is 68.1% in test [7]; 87% in test [8]; 85.7% in test [9]; 80.1% in test [10]; 95.1% in test [11]; 29.7% in test [12]. The growth is 2.57% (active) in test [13]; 15.5% in [14]; 4.07% (active) in test [15]; -6.69% (active) in [16]; 77.7% in test [17].
On to `c1ccc(C(c2nc3ncncc3[nH]2)N2CSc3nc4ccccc4n3C2)cc1` (stereo not drawn), for which the growth is 111% in test [1]; 104% in test [2]; 103% in [4]; 99.7% in test [5]; 102% in test [18]; 99.9% in [6]. The growth was 105% in test [7]; 108% in test [8]; 104% in test [9]; 110% in [10]; 102% in test [11]; 105% in test [12]. Besides, the growth in [13] is 98%; in [14], 94.9%; in test [15] it was 114%; in [16] it was 107%; in [17] it was 94.4%.
